Hits are enriched below; roughly 7.6% of the tested compounds scored in any of these assays.
VP16 counter = counter-screen for ROR gamma inhibitors: Gal4-VP16 reporter. Drosophila S2 Gal4-VP16 UAS-luciferase, luminescence, 20 h. Potency, µM (doses to about 53.6 µM), without a hit: at the top dose activity, negative = inhibition, usual class: inhibitors. 3.5% of 310,000 active. AID 2546;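 also: Gal4-VP16 expression switched on by copper sulfate through the metallothionein promoter; potency is read from the fitted curve at half-maximal effect; % is scaled to controls: 0 for no effect and ±100 for the full control effect; nearly all actives have a fitted effect of over 50% in size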
Giardia kill = kills Giardia lamblia; Giardia lamblia trophozoite viability; activity change, % at 7.66 µM, hits read low; 0.15% of 340,000 active; in the data active = activity change below about -80%; inconclusive = between about -30% and that limit;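 also: parasites exposed to compound for two days anaerobically before the ATP read; % is scaled to controls: 0 for no effect and ±100 for the full control effect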
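Luminescent ATP signal served as the viability read-out, measured 15-30 min after adding ATP detection reagent to trophozoites that had been incubated with compounds for 48 hrs at 37 deg C anaerobically at 100 cells/well.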
ELG1 repair inh = blocks ELG1-dependent DNA repair in HEK293T cells; Potency, µM (doses to about 46.1 µM), for the others: at the top dose activity change, negative = inhibition, usual class: inhibitors; AID 504467; 2.3% of 330,000 active; HEK293T ELG1-luciferase reporter, luminescence, 16 h; DNA damage induced by 5-fluorouridine; also: potency is read from the fitted curve at half-maximal effect; % is scaled to controls: 0 for no effect and ±100 for the full control effect; nearly all actives have a fitted effect of over 55% in size
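DMSO vehicle served as the neutral condition. Each well held 2,000 cells given 5-fluorouridine plus compound; after 16 hr at 37 °C/5% CO2, ONE-Glo was added and luciferase measured 30 min later.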
p53 reactivator = re-activators of mutant p53; H1299 p53-A138V BP100-luciferase reporter, luminescence, 24 h; 0.063% of 320,000 active; Potency, µM (titrated, usually from 92.2 µM), without a hit: at the highest dose activity change, positive = activation, most hits filed as activators; AID 504706; also: potency is read from the fitted curve at half-maximal effect; % of control where 0% means no effect; nearly all actives have a fitted effect of over 45% in size
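H1299 (p53-null), stable ts p53-A138V + BP100-Luc; 1000 cells/well, Opti-MEM/10% FBS; cpd 4 pt, 1:5; 24 h, 37 deg C, 5% CO2; detection reagent 10 min RT; luminescence.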
BRCA1 expr act = increases BRCA1 expression. MCF7-BRCA1-FFLuc reporter, luminescence, 48 h; response scale: scaled: vehicle 0%, 10 µM genistein 100%. Potency, µM (top dose mostly 46.1 µM), for inactives: top-dose activation, usual class: activators. 1.1% of 380,000 active; also: potency is read from the fitted curve at half-maximal effect; nearly all actives have a fitted effect of over 80% in size
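Quantitative HTS in MCF7 cells stably reporting BRCA1 expression via firefly luciferase. Compound treatment lasts 48 h at 37 °C in phenol-red free MEM. Activation is expressed relative to genistein at 10 microM and DMSO.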
RORgamma inh = inhibitors of mouse ROR gamma transcriptional activity; P51450; Drosophila S2 Gal4-RORgamma UAS-luciferase reporter, 20 h; Potency, µM (series often up to 53.6 µM), without a hit: at the top dose activity change, negative = inhibition, usual class: inhibitors; 5.4% of 310,000 active; AID 2551; also: potency is read from the fitted curve at half-maximal effect; % is scaled to controls: 0 for no effect and ±100 for the full control effect; nearly all actives have a fitted effect of over 60% in size
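Using a luciferase readout, inhibitors were identified by reduced reporter activity in Drosophila cells coexpressing a copper-inducible Gal4–ROR gamma fusion and UAS-driven Photinus luciferase, incubated 20 hr after 700 uM copper sulfate.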
ELG1-Luc inh = inhibits ELG1-dependent DNA repair in HEK293T cells, confirmed; shares compounds with ELG1 repair inh; HEK293T ELG1-luciferase levels, luminescence; cells co-treated with 5-fluorouridine; Potency, µM (doses to about 46.1 µM), for the others: top-dose activity change, negative = inhibition, actives largely listed as inhibitors; 68% of 670 active; also: potency is read from the fitted curve at half-maximal effect; % is scaled to controls: 0 for no effect and ±100 for the full control effect; nearly all actives have a fitted effect of over 55% in size
ELG1-Luc MMS = confirmation of human ELG1 repair inhibitors, MMS stimulated; shares compounds with ELG1 repair inh; HEK293T luciferase-tagged ELG1 level, MMS stimulated; Potency, µM (titrated, usually from 46.1 µM), inactives show at the top dose activity change, negative = inhibition, most hits filed as inhibitors; 53% of 670 active; AID 624249; also: potency is read from the fitted curve at half-maximal effect; % is scaled to controls: 0 for no effect and ±100 for the full control effect; nearly all actives have a fitted effect of over 60% in size
ELG1 5-FU = confirmation of ELG1 repair inhibitors: viability with 5FU. shares compounds with ELG1 repair inh. cell viability with 5-FU, ELG1-dependent repair. Potency, µM (top dose mostly 46.1 µM), inactives show at the highest dose activity change, negative = viability loss, usual class: cytotoxic. 670 tested, under 10 active. AID 624250;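 also: ELG1-luc HEK293T cells cotreated with 5-fluorouridine at 10 µM final; potency is read from the fitted curve at half-maximal effect; viability measured 16 h after compound addition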
ELG1 MMS viab = confirmation of ELG1 repair inhibitors: viability with MMS; shares compounds with ELG1 repair inh; Cell viability with MMS, ELG1-dependent DNA repair; Potency, µM (series often up to 46.1 µM), for the others: top-dose activity change, negative = viability loss, actives largely listed as cytotoxic; 33% of 670 active; AID 624251;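 also: ELG1-luc HEK293T cells co-treated with 10 µM MMS; potency is read from the fitted curve at half-maximal effect; viability read 16 h after compound addition; % is scaled to controls: 0 for no effect and ±100 for the full control effect; nearly all actives have a fitted effect of over 60% in size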
Cell viab unstim = unstimulated viability counter-screen for ELG1 repair hits | AID 624252 | Potency, µM (top dose mostly 45.9 µM), inactives show at the top dose activity change, negative = loss of viability, hits mostly cytotoxic | cell viability counter-screen, unstimulated, luminescence | 8% of 900 active | shares compounds with ELG1 repair inh;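 also: potency is read from the fitted curve at half-maximal effect; compound exposure lasted 16 hours before reading; % is scaled to controls: 0 for no effect and ±100 for the full control effect; nearly all actives have a fitted effect of over 55% in size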
An asterisk follows results filed as active. Unless noted, calls follow the shape of the dose curve; as a rule, active = well fitted curve in the direction sought with a large enough effect; inconclusive = small, poorly fitted or top-dose-only effect, or another doubt; inactive = no such curve, though single readings can be large; an effect the other way counts as inactive or inconclusive.

What do the screens show for `Oc1cc2cc(-c3csc(-c4ccc(F)cc4)n3)cc3c2n1CCC3`?
BRCA1 expr act: 12.6µM*; Cell viab unstim: 1.3%

How did Fc1ccccc1N1CCN(c2ncnc3[nH]ncc23)CC1 do in these assays?
VP16 counter: 3.8%; Giardia kill: 14.7; ELG1 repair inh: -3.6%; p53 reactivator: 4.6%; BRCA1 expr act: 32.9%; RORgamma inh: inconclusive

How did COc1nc(Nc2nc3ccccc3c(=O)[nH]2)nc2ccc(C)cc12 do in these assays?
VP16 counter: 5.01µM*; Giardia kill: -10.7; ELG1 repair inh: 4.61µM*; p53 reactivator: 31.4%; BRCA1 expr act: -20.0%; RORgamma inh: inconclusive; ELG1-Luc inh: 2.23µM*; ELG1-Luc MMS: 3.15µM*; ELG1 5-FU: inconclusive; ELG1 MMS viab: 7.1%; Cell viab unstim: -4.8%

How did CCN(CC)N=Nc1ccc(S(=O)(=O)Nc2c(C)n(C)n(-c3ccccc3)c2=O)cc1 do in these assays?
Giardia kill: 28.6; ELG1 repair inh: -5.4%; BRCA1 expr act: -12.3%

What do the screens show for `O=C(Nc1nc(-c2ccc3c(c2)OCCO3)cs1)c1ccc(S(=O)(=O)N2CCCCC2)cc1`?
VP16 counter: -10.8%; Giardia kill: 14.4; ELG1 repair inh: 4.11µM*; p53 reactivator: -5.7%; BRCA1 expr act: -70.8%; RORgamma inh: 11.5%; ELG1-Luc inh: inconclusive; ELG1-Luc MMS: 2.81µM*; ELG1 5-FU: 7.3%; ELG1 MMS viab: 3.53µM*; Cell viab unstim: -18.4%

How did Cc1ccc(O)c(-c2cc(-c3cccc(F)c3)n[nH]2)c1 do in these assays?
VP16 counter: inconclusive; Giardia kill: -26.9; ELG1 repair inh: inconclusive; p53 reactivator: inconclusive; BRCA1 expr act: -43.3%; RORgamma inh: inconclusive

What do the screens show for `Cc1ccc(S(=O)(=O)N2CCCCC2)cc1NC(=O)CNc1ccc(C(F)(F)F)cc1`?
Giardia kill: -21.9; ELG1 repair inh: 3.66µM*; p53 reactivator: -4.7%; BRCA1 expr act: -34.5%; ELG1-Luc inh: inconclusive; ELG1-Luc MMS: 31.5µM*; ELG1 5-FU: -3.3%; ELG1 MMS viab: 28.1µM*; Cell viab unstim: inconclusive

What do the screens show for `CN(CC1CCCO1)S(=O)(=O)c1ccc(C(=O)Nc2nc3cc4c(cc3s2)OCO4)cc1` (stereo not drawn)?
VP16 counter: -21.9%; Giardia kill: -3.6; ELG1 repair inh: 2.59µM*; p53 reactivator: 16.4%; BRCA1 expr act: -34.5%; RORgamma inh: 0.1%; ELG1-Luc inh: 4.45µM*; ELG1-Luc MMS: 1.12µM*; ELG1 5-FU: -17.3%; ELG1 MMS viab: 1.12µM*; Cell viab unstim: inconclusive

How did CCN(CC)S(=O)(=O)c1ccc(N2CCOCC2)c(NC(=O)c2cc(-c3ccccn3)nc3ccccc23)c1 do in these assays?
VP16 counter: 0.2%; Giardia kill: -3.0; ELG1 repair inh: 1.83µM*; p53 reactivator: 2.6%; BRCA1 expr act: -32.7%; RORgamma inh: -21.9%; ELG1-Luc inh: 4.45µM*; ELG1-Luc MMS: 4.99µM*; ELG1 5-FU: -8.9%; ELG1 MMS viab: 9.96µM*; Cell viab unstim: inconclusive

How did O=C(/C=N\O)NCCCNCc1ccccc1 do in these assays?
VP16 counter: -6.2%; Giardia kill: -0.7; ELG1 repair inh: 2.3%; p53 reactivator: -1.3%; BRCA1 expr act: 1.8%; RORgamma inh: -2.9%

What do the screens show for `CSc1nc(N)nc2c1ncn2CC(=O)N1CCN(Cc2c(C)cc(C)cc2C)CC1`?
Giardia kill: -2.4; ELG1 repair inh: 2.31µM*; p53 reactivator: -6.9%; BRCA1 expr act: -14.5%; ELG1-Luc inh: inconclusive; ELG1-Luc MMS: 0.705µM*; ELG1 5-FU: 2.1%; ELG1 MMS viab: 1.25µM*; Cell viab unstim: inconclusive

How did Cc1ccc(C(=O)Nc2ccc(CC(=O)O)cc2)o1 do in these assays?
VP16 counter: -11.8%; Giardia kill: 16.5; ELG1 repair inh: 15.6%; p53 reactivator: -3.4%; BRCA1 expr act: -37.7%; RORgamma inh: -20.6%

Results for CCN(C[C@H]1N[C@@](CC)(C(=O)OC)[C@H]2C(=O)N(Cc3ccccc3)C(=O)[C@@H]12)C(=O)c1ccc(C(C)(C)C)cc1 ?
Giardia kill: -8.1; ELG1 repair inh: 3.66µM*; p53 reactivator: -0.2%; BRCA1 expr act: -26.9%; ELG1-Luc inh: inconclusive; ELG1-Luc MMS: 7.05µM*; ELG1 5-FU: -1.0%; ELG1 MMS viab: inconclusive; Cell viab unstim: 25µM*

What do the screens show for `CCOc1ccc(N2C(=O)CC(NCC#N)C2=O)cc1` (stereo not drawn)?
VP16 counter: inconclusive; Giardia kill: -4.2; ELG1 repair inh: 5.9%; p53 reactivator: -9.0%; BRCA1 expr act: 2.7%; RORgamma inh: inconclusive

What do the screens show for `Clc1ccc(-c2cnnc(-c3ccccn3)n2)cc1`?
Giardia kill: -6.8; ELG1 repair inh: inconclusive; p53 reactivator: inconclusive; BRCA1 expr act: inconclusive; Cell viab unstim: -0.6%

Screening data from PubChem BioAssay.
